Source: PubChem BioAssay
L3MBTL1 block – qHTS Assay for the Inhibitors of L3MBTL1. Lethal(3)malignant brain tumor-like protein 1 (Homo sapiens), Q9Y468. AlphaScreen L3MBTL1–H3K9me1 peptide binding. Potency, µM (highest dose often 57.1 µM), for the others: at the highest dose activity, negative = inhibition, hits mostly inhibitors. actives 0.66% (n = 230,000). AID 485360, 2010; also: % is scaled to controls: 0 for no effect and ±100 for the full control effect; nearly all actives have a fitted effect of over 60% in size
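Read-out is AlphaScreen signal from streptavidin donor and nickel chelate acceptor beads (10 ug/mL final each) bridging L3MBTL1 (50 nM) and biotinylated K9-monomethylated H3(1-15) peptide (75 nM), after 30 min compound exposure at room temperature.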
JMJD2A Tudor inh – qHTS Assay for Inhibitors of JMJD2A-Tudor Domain; actives 4.4% (n = 390,000); AlphaScreen JMJD2A-Tudor / H3K4me3 peptide binding; Potency, µM (doses to about 114 µM), for inactives: at the highest dose activity change, negative = inhibition, most hits filed as inhibitors; Lysine-specific demethylase 4A (Homo sapiens), O75164; also: % is scaled to controls: 0 for no effect and ±100 for the full control effect; nearly all actives have a fitted effect of over 50% in size
G9a block – qHTS Assay for Inhibitors of Histone Lysine Methyltransferase G9a; Histone-lysine N-methyltransferase EHMT2 (Homo sapiens), Q96KQ7; G9a H3K9 monomethylation, AlphaScreen, 2 h; Potency, µM (doses to about 102 µM), inactives show at the top dose activity, negative = inhibition, hits mostly inhibitors; actives 8.8% (n = 350,000); AID 504332, 2011; also: % is scaled to controls: 0 for no effect and ±100 for the full control effect; nearly all actives have a fitted effect of over 75% in size
Target sequence (Q96KQ7 913-1193 limits assumed): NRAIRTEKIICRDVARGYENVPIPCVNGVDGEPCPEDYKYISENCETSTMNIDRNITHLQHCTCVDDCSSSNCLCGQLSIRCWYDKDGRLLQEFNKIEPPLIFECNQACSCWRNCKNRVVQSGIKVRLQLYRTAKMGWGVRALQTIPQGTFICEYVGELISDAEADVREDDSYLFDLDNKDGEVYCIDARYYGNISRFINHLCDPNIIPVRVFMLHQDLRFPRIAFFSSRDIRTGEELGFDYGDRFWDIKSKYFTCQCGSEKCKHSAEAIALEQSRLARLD
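Quantitative HTS format: methyltransferase activity on a biotin-tagged H3K9 peptide is measured by AlphaScreen, using a rabbit anti-monomethyl-H3K9 antibody with streptavidin donor and anti-IgG acceptor beads. Final levels are 20 nM enzyme, 500 nM peptide, 20 uM SAM; 2 h RT.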
HP1b binding inh – HTS for Inhibitors of HP1-beta Chromodomain Interactions with Methylated Histone Tails; AlphaScreen HP1-beta / biotin-H3K9me3 peptide binding; Chromobox protein homolog 1 (Homo sapiens), P83916; actives 0.56% (n = 390,000); Potency, µM (doses to about 114 µM), for the others: top-dose activity change, negative = inhibition, usual class: inhibitors; also: nearly all actives have a fitted effect of over 70% in size
Target sequence (P83916 whole entry, looked up): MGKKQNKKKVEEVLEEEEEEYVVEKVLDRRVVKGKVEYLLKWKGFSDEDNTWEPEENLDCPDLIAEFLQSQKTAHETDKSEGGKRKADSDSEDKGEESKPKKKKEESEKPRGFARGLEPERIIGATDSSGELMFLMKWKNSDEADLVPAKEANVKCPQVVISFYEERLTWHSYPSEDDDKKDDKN
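AlphaScreen: HP1-beta (50 nM) preformed 30 min with biotin-H3(1-18)K9me3 peptide (50 nM) in PBS pH 7.4, 0.01% Tween-20. Compound added for 30 min at RT, then streptavidin donor/nickel chelate acceptor beads (10 ug/mL) for 30 min.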
Sfp inh – qHTS Assay for Inhibitors of Bacillus subtilis Sfp phosphopantetheinyl transferase (PPTase); actives 3.5% (n = 310,000); 4'-phosphopantetheinyl transferase ffp (Bacillus subtilis), Q9F4F7; Biochemical Sfp PPTase activity, qHTS; AID 1490, 2009; Potency, µM, inactives show largest response in the series, negative = inhibition, actives largely listed as inhibitors;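 also: the enzyme is Sfp with the accession as filed and its product quenches rhodamine fluorescence; 0% = enzyme reaction without inhibitor and -100% = no enzyme wells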
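Sfp 15 nM + cpd, 15 min RT; start w/ rhodamine-CoA 5 uM, BHQ-2-YbbR 12.5 uM (final); 50 mM Hepes pH 7.6, 10 mM MgCl2, 0.01% NP-40, 0.01% BSA; read 525/598 nm at 0 and 30 min.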
BAZ2B block – qHTS Assay for Inhibitors of BAZ2B; Bromodomain adjacent to zinc finger domain protein 2B (Homo sapiens), Q9UIF8; AlphaScreen BAZ2B-H3K14Ac peptide displacement; Potency, µM (top dose mostly 114 µM), for the others: top-dose activity change, negative = inhibition, actives largely listed as inhibitors; actives 4.4% (n = 360,000); also: % is scaled to controls: 0 for no effect and ±100 for the full control effect; nearly all actives have a fitted effect of over 60% in size
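AlphaScreen displacement: compounds (up to 110uM) incubated 30 min at room temperature with a preformed 50 nM BAZ2B/50 nM biotinylated H3K14Ac peptide complex in PBS pH 7.4 with Tween-20. Donor and acceptor beads at 10 ug/mL final added, 20 min light-protected before reading.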
Active calls of the source: *; ? = inconclusive; · = no result given; ! = not confirmed by another sample; [ ] = dose if it differs, or a comment. The list is not random: actives were taken first. Their share in the collection is about 12%. Calls follow the shape of the dose curve; as a rule, active = well fitted curve in the direction sought with a large enough effect; inconclusive = small, poorly fitted or top-dose-only effect, or another doubt; inactive = no such curve, though single readings can be large; an effect the other way counts as inactive or inconclusive. Potency is read from the fitted curve at half-maximal effect.

SMILES	L3MBTL1 block	JMJD2A Tudor inh	G9a block	HP1b binding inh	Sfp inh	BAZ2B block
O=C(Nc1cccc(-c2cn3c(n2)SCC3)c1)c1ccc2c(c1)OCO2	-10.6%	?	44.7µM*	-30.7%	14.7%	?
COc1ccc(CN(Cc2ccco2)c2cnc(S(C)(=O)=O)nc2C(=O)Nc2ccc(F)cc2)cc1	·	-28.1%	?	19.6%	·	-22.8%
CN1CCN(C(=O)c2ccc3c(c2)N(Cc2ccc(Cl)cc2)C(=O)c2ccccc2S3=O)CC1 (stereo unspecified)	2.5%	-11.3%	79.4µM*	98.5%	-0.7%	10.8%
COCCn1c(=O)c(-c2ccc(OC)cc2)nc2cnc(N3CCNCC3)nc21	·	·	-6.6%[12.7 µM]	·	11.1%	·
CCOc1ccc(CNC(=O)Cn2c(=O)c3cccn3c3cccnc32)cc1	·	9.5%	4.8%[59 µM]	26.8%	·	-14.8%
CNc1nc2c3ccccc3n(C(C)=O)c2s1	·	-13.0%	?	-6.4%	-14.9%	-3.1%
Cc1ccc(S(=O)(=O)N2CCN(c3nc(-c4cccs4)nc(C)c3C)CC2)cc1	·	-14.2%	·	3.4%	·	·
CC(C)Cn1c(N)c(C(=O)COC(=O)c2cc(-c3ccco3)nc3ccccc23)c(=O)n(C)c1=O	8.91µM*	39.8µM*	?	?	20µM*!	79.4µM*
CCN(CC)c1ccc(CN(C(=O)Cc2coc3ccc(C)cc23)C2CCS(=O)(=O)C2)cc1 (stereo unspecified)	·	?	10µM*	-16.5%	·	10µM*
Cc1ccc(NC(=O)CCn2cccc2)cc1C	·	?	50.1µM*	-15.6%	-7.4%	?
O=[N+]([O-])c1ccc(-c2nn(-c3ccccc3)cc2/C=N/n2c(-c3ccncc3)n[nH]c2=S)cc1	·	-30.4%	?	23.8%	5.5%	1.2%
COCCn1nnnc1C(c1cccc(C#N)c1)N1CCCCCC1 (stereo unspecified)	5.5%	-17.6%	44.7µM*	26.8%	4.5%	?
O=c1c(O)c(-c2ccc(O)c(O)c2)oc2c(OC[C@@H]3O[C@@H](O)[C@@H](O)[C@H](O)[C@H]3O)c(O)cc(O)c12	·	·	·	·	56.2µM*	·
Cc1cccc(NS(=O)(=O)c2ccc(NC(=O)N3CCCC3)cc2)c1	·	-17.7%	6.0%[59 µM]	8.8%[57 µM]	·	5.9%
CCc1ccc(CNc2nc3nc(C)c(Cc4ccccc4)c(=O)n3[nH]2)cc1	·	?	?	-2.8%	·	-6.8%
CCOC(=O)CN1C(=O)N[C@@H](c2ccc(Br)cc2)C(C(=O)OC)=C1C	·	-12.8%	11.9%[59 µM]	32.3%	29.4%	2.8%
COc1cc(OC)cc(C(=O)Nc2ncn[nH]2)c1	1.8%	-33.8%	22.2%[2.33 µM]	33.7%	·	?
COc1ccc(S(=O)(=O)Nc2c(C(=O)O)[nH]c3ccccc23)cc1OC	-9.4%	?	12.6µM*	-13.6%	?	?
O=C(CCCN1C(=O)/C(=C/c2ccccc2Cl)SC1=S)NNC(=O)c1ccccc1Cl	5.3%	-3.5%	10.0%[59 µM]	23.3%	-17.0%	-6.4%
Fc1ccccc1CN1CCC(Cc2ccccc2)CC1	62.2%	0.891µM*	·	?	-24.8%	?
C=C1CCN(C(CC(C)C)C(=O)NCc2ccc(OC)cc2)S(=O)(=O)c2ccccc21 (stereo unspecified)	·	-9.0%	·	14.9%	-4.6%	·
O=C(Nc1cc(C(F)(F)F)ccc1Cl)c1cc(-c2ccc3c(c2)OCCO3)on1	·	-18.2%	10.2%[59 µM]	22.7%	·	3.3%
CCc1ccc(CN(C)CC(O)COc2cccc3ccccc23)cc1 (stereo unspecified)	·	2.51µM*	22.4µM*	?	?	-29.2%
CCOc1cccc(C2/C(=C(\O)c3ccc4c(c3)OCCO4)C(=O)C(=O)N2Cc2ccncc2)c1 (stereo unspecified)	·	-14.3%	-10.0%	25.7%	12.6%	-15.7%[57.1 µM]
N/C(=N\OS(=O)(=O)c1ccc(Cl)cc1)c1ccccn1	·	25.1µM*	2µM*	55.7%	-21.0%	25.1µM*
SMILES	L3MBTL1 block	JMJD2A Tudor inh	G9a block	HP1b binding inh	Sfp inh	BAZ2B block
CCOC(=O)C1CCN(C2=NC(=O)/C(=C/c3ccc(OC)c(OC)c3)S2)CC1	·	-20.7%	39.8µM*	-0.5%	-8.3%	-21.8%
O=C1[C@H]2[C@H]3[C@H](O)[C@H](O)C/C(=N/OC[C@@H](O)COCc4ccco4)[C@H]3CC[C@@H]2C(=O)N1C1CCCCC1	·	·	·	·	-1.5%	·
O=C(Nc1cc(C(=O)Nc2ccc(S(=O)(=O)O)cc2S(=O)(=O)O)cc(C(=O)Nc2ccc(S(=O)(=O)O)cc2S(=O)(=O)O)c1)Nc1cc(C(=O)Nc2ccc(S(=O)(=O)O)cc2S(=O)(=O)O)cc(C(=O)Nc2ccc(S(=O)(=O)O)cc2S(=O)(=O)O)c1	·	·	0.0708µM*	·	6.1%	·
CCOC(=O)c1sc2cc([N+](=O)[O-])cc(SCC(=O)OC)c2c1N	·	44.7µM*	7.94µM*	?	?	39.8µM*
Cc1cc(NN)nc2ccc(Cl)cc12	4.5%	?	14.1µM*	25.3%	11.2µM*	-16.4%
CCn1c(Sc2nc(C)nc3scc(-c4cccs4)c23)n[nH]c1=O	3.8%	-16.8%[57.1 µM]	44.7µM*	62.5%	1.2%	-9.1%
O=S(=O)(c1ccccc1F)N1CCN(c2nc(-c3cccnc3)nc3ccccc23)CC1	-4.8%	-34.2%	14.4%[12.7 µM]	46.1%	·	-9.3%
S=C(c1ccccc1)N1CCN(c2ccccc2)CC1	·	-34.9%	·	?	·	·
O=C(CN1C(=O)S/C(=C\c2cccc(Cl)c2)C1=O)NC1C=CS(=O)(=O)C1 (stereo unspecified)	·	0.0%	0.8%	38.6%	6.0%	-4.7%
CCOC(=O)c1c(C)[nH]c(N=Nc2cccc(OC)c2)c1C	-11.9%	28.2µM*	31.6µM*	50.1µM*	?	22.4µM*
CCC(=O)NC1=C(Nc2ccc(N)cc2)C(=O)c2ccccc2C1=O	·	-22.7%	50.1µM*	?	-0.7%	?
COc1ccccc1CNC(=O)CCc1c(C)c2cc3c(C)coc3cc2oc1=O	·	-28.1%	-34.6%[59 µM]	3.9%	·	-14.4%
Cc1cc(C)nc(NN2C(=O)/C(=C/c3ccc(O)cc3)SC2=S)n1	-5.2%	?	28.2µM*	-2.0%	-27.2%	?
NNC(=O)C1C(O)CCC2CN3CCc4c([nH]c5ccccc45)C3CC21 (stereo unspecified)	·	-27.8%	·	4.1%	·	·
CCN(CC)CCOC(=O)C(c1ccccc1)C1CCCCC1 (stereo unspecified)	-7.1%	-34.5%	-7.5%[2.33 µM]	8.0%	17.2%	·
CCN1/C(=C/c2ccc3ccccc3[n+]2CC)C=Cc2ccccc21	·	35.5µM*	11.2µM*	17.8µM*	50.1µM*	?
CC1=NN(C(=S)Nc2ccccc2)C(C)(C)C1	5.0%	-3.1%	31.6µM*	22.5%	?	10.8%
